The values that follow come from ChEMBL document CHEMBL1157539, “Thousands of chemical starting points for antimalarial lead identification” (Nature, 2010).

For the assay, the system named is HepG2. The experiment in a line: GSK_TCMDC: Percent inhibition of human HepG2 cell line. Test compounds present at 10uM. Type of assay: functional.
With `COc1ccc(NCc2cccc(-c3cccc(CNCCc4ccccc4)c3)c2)cc1.O=C(O)C(F)(F)F`, the Inhibition came out at 41%. As for `O=C(NCC1CCN(Cc2cccc(C(F)(F)F)c2)C1)c1cc(-c2cccc(F)c2)cs1.O=C(O)C(F)(F)F` (configuration not stated), the Inhibition is listed as 19%.

`Cc1cc2ncn(-c3ccnc(N4CCN(CCCN5CCCC5)CC4)n3)c2cc1C.O=C(O)C(F)(F)F` gave an Inhibition of 24%. In turn, `O=C(Nc1ccc(N2CCCN(Cc3cccc(F)c3)CC2)cc1)c1cccs1.O=C(O)C(F)(F)F` came in with an Inhibition of 2%. In the case of `O=C(NC1CCN(CCN2CCC(c3cn(CCO)c4ccccc34)CC2)CC1)c1ccc(-c2ccc(C(F)(F)F)cc2)cc1` it was 30%; in that of `CCCCCC(=O)N1CCOC(CCN2CCC(c3ccccc3)CC2)(c2ccc(Cl)c(Cl)c2)C1` (configuration not stated), 17%.

`COc1ccccc1C1CCN(C2CCC(NC(=O)/C=C/c3cccc(C(F)(F)F)c3)CC2)CC1` (configuration not stated) displayed an Inhibition of 38%. `O=C(/C=C/c1ccc(Cl)c(Cl)c1)NCCCCCN1CCC(NC(=O)Nc2cc(Cl)nc(Cl)c2)CC1` had an Inhibition of 4%. In the case of `CN(CCN)Cc1ccc(-c2ccc(-c3nc4cc(F)ccc4[nH]3)s2)cc1.O=C(O)C(F)(F)F` it was 31%. `CC1CN(Cc2ccccc2)CCN1c1ccc(NC(=O)c2ccc(F)cc2)cc1.O=C(O)C(F)(F)F` (configuration not stated) returned an Inhibition of 0%. In the case of `O=C(O)C(F)(F)F.O=C1CCCN1CCCNCc1ccc(-c2ccc(-c3nc4cc(F)ccc4[nH]3)s2)cc1` it was 19%; in that of `O=C(Nc1ccc2c(c1)CCN(C1CCC1)CC2)c1cn(-c2ccccc2)nc1-c1ccccc1.O=C(O)C(F)(F)F`, 38%. To `Cc1cc2ccccc2c(CON2C(=N)N=C(N)NC2(C)C)c1C.Cl` belongs 65%. To `Cc1cc(C(=O)CN2C(=O)NC(C)(c3ccc4ccccc4c3)C2=O)c(C)n1Cc1ccco1` (configuration not stated) belongs 12%. Compound `c1cc(-c2nc3ccccc3[nH]2)nc(-c2nc3ccccc3[nH]2)c1` gave an Inhibition of 7%. For `CCn1c(Sc2ccc([N+](=O)[O-])c(C#N)c2)nnc1-c1cccc(Cl)c1`, the Inhibition is recorded as 8%.

On to `Cl.O=c1nc(NCCCNCc2cc3c(Cl)cc(Cl)cc3[nH]2)[nH]c2ccccc12`, for which the Inhibition was 10%. In the case of `COc1ccc(CCn2c(C3CCCCC3)nc3oc4ccccc4c(=O)c3c2=O)cc1` it was 12%; in that of `Cc1cc(N2CCCC2)nc(Nc2ccc(NC(=O)COc3ccccc3)cc2)n1`, 43%. Compound `CC(=O)Nc1ncc(C(=O)Nc2cccc(-c3cccc(-c4nc5ccccc5[nH]4)c3)c2)s1` showed an Inhibition of 16%. In the case of `CCOC(=O)C1CCN(CCOc2cc(NC(=O)/C=C/c3ccccc3Cl)ccc2Br)CC1.O=C(O)C(=O)O` it was 6%; in that of `CSc1c(CNCCCNc2cc(=O)c3ccccc3[nH]2)[nH]c2ccccc12`, 0%. To `NC(=O)C1CCN(Cc2ccc(-c3ccc(-c4nc5cc(F)ccc5[nH]4)cc3)cc2)CC1.O=C(O)C(F)(F)F` belongs 12%; to `COc1cc(NC2=NS(=O)(=O)c3cc(Cl)ccc3N2C)cc(OC)c1OC.O=C(O)C(F)(F)F`, 0%. To `Cc1ccccc1C1CCN(C2CCC(NC(=O)/C=C/c3cc(F)ccc3C(F)(F)F)CC2)CC1` (configuration not stated) belongs 90%. `CS(=O)(=O)CCNCc1cccc(-c2cc3c(Nc4ccc5c(cnn5Cc5ccccc5)c4)ncnc3s2)c1.O=C(O)C(F)(F)F` showed an Inhibition of 36%.

Turning to `Cc1[nH]c2ccc(O)cc2c1C1CCN(CCCCCNC(=O)/C=C/c2ccc(Cl)c(Cl)c2)CC1`, the Inhibition is on record as 33%.
